Experiment [1] is described as follows: NCI Yeast Anticancer Drug Screen. Data for the rad50 strain (AID 155).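 Also: 0% = growth of vehicle-only cultures of the same strain.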 The following applies: S. cerevisiae rad50 strain growth inhibition; at 50.0 µM; stronger effect = higher value. The procedure, abridged: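 Readout: growth inhibition relative to vehicle-treated cultures. Compound exposure was carried out in a genetically defined yeast strain deficient in DNA damage repair.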

Experiment [2] is described as follows: NCI Yeast Anticancer Drug Screen. Data for the mec2-1 strain (AID 157). Particulars: S. cerevisiae mec2-1 strain, at 50.0 µM, stronger effect = higher value. The procedure, abridged:
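Each compound was tested on mec2-1 yeast, a strain altered in DNA damage repair or cell cycle control. Growth inhibition is reported relative to vehicle.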

A short description of experiment [3]: NCI Yeast Anticancer Drug Screen. Data for the sgs1 mgt1 strain (AID 161).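 Also: 0% = growth of cultures given vehicle only.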 Particulars: S. cerevisiae sgs1 mgt1 strain, at 50.0 µM, stronger effect = higher value. Summed up:
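Test agents were incubated with a DNA-repair-mutant yeast strain. Growth was then read and compared against vehicle-treated controls.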

A short description of experiment [4]: NCI Yeast Anticancer Drug Screen. Data for the cln2 rad14 strain (AID 165).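 Also: 0% = growth equal to vehicle treated cultures.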 Particulars: S. cerevisiae cln2 rad14 strain, at 50.0 µM, stronger effect = higher value. The procedure, abridged:
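Test compounds were added to cln2 rad14 yeast cultures; inhibition of growth was then determined by comparison with vehicle treatment.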

Experiment [5] can be described thus: NCI Yeast Anticancer Drug Screen. Data for the bub3 strain (AID 167). Particulars: S. cerevisiae bub3 mutant strain, at 50.0 µM, stronger effect = higher value. The procedure, abridged: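 Readout: yeast growth inhibition, expressed relative to vehicle-only wells. The test organism is a mutant strain from a panel with lesions in DNA repair or checkpoint genes.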
Experiment [6] is described as follows: NCI Yeast Anticancer Drug Screen. Data for the mlh1 rad18 strain (AID 175). The following applies: S. cerevisiae mlh1 rad18 strain growth inhibition; at 50.0 µM; stronger effect = higher value. Summed up:
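Inhibition values reflect reduced growth of mutant yeast versus vehicle-treated controls following compound exposure; the mutations affect DNA damage repair.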

Structures are written as SMILES. This is part of a sample that, as a whole, favours compounds with a hit. Of some 79,000 tested, about 15% had one in any assay. Values without a mark were called inactive. Activity calls are given as the source filed them. Rule as the data show it: active = growth inhibition above about 70%; inactive = the rest. Where a SMILES comes first, the peptide text is derived from it. The star is where a group is joined. Boc = CC(C)(C)OC(=O)*; OBn = c1ccc(CO*)cc1

Regarding `CC1(C)C(OS(C)(=O)=O)C(C)(C)C1OS(C)(=O)=O` (stereo not given), the growth inhibition in experiment [1] is 3.75%; in experiment [2], -20.6%; in experiment [3], 13.7%; in experiment [4] it was 9.45%; in experiment [5] it was 8.4%; in experiment [6], -12.9%.

In the case of `CN1CCCCC1CCN1CCCCC1` (stereo not given), the growth inhibition was -38.9% in experiment [1]; -10.2% in experiment [2]; -7.8% in experiment [3]; -39.5% in experiment [4]; -17.9% in experiment [5]; 1.3% in experiment [6].

As for `CCCC(C(=O)O)(c1ccccc1)c1ccccc1`, the growth inhibition is 11.3% in experiment [1]; 0.55% in experiment [2]; 5.45% in experiment [3]; -24.9% in experiment [4]; 7.5% in experiment [5]; 1.8% in experiment [6].

As for `Cc1cc2c3ccccc3n(C)c2c2c1C(=O)c1ccccc1C2=O`, the growth inhibition in experiment [1] is 15.8%; in experiment [2], 28%; in experiment [3] it was 3.3%; in experiment [4] it was 5.45%; in experiment [5] it was 17.4%; in experiment [6] it was 11.2%.

With `O=Cc1ccc(-c2cccc([N+](=O)[O-])c2)s1`, the growth inhibition was 4.9% in experiment [1]; 6.1% in experiment [2]; -14.1% in experiment [3]; 19.9% in experiment [4]; 6.1% in experiment [5]; 1.85% in experiment [6].

On to `CC(=O)N1C(=O)C2(Nc3cccnc3N2)c2ccccc21` (stereo not given), for which the growth inhibition is -4.85% in experiment [1]; 16.4% in experiment [2]; -1.8% in experiment [3]; -1.35% in experiment [4]; -0.95% in experiment [5]; -16.1% in experiment [6].

In the case of `COC1CC(C)(NC(=O)C(F)(F)F)C2OC(c3ccccc3)OCC2O1` (stereo not given), the growth inhibition in experiment [1] is -25%; in experiment [2], -17.7%; in experiment [3], -41.4%; in experiment [4], -35%; in experiment [5], -3.85%; in experiment [6] it was -9.65%.

Consider `Cc1cccc(C(=O)OC(=O)c2cccc(C)c2)c1`, for which the growth inhibition in experiment [1] was -3.85%; in experiment [2] it was -37%; in experiment [3], -9.75%; in experiment [4], -6%; in experiment [5] it was -23.9%; in experiment [6] it was 10.3%.

For the compound `CC(NC(=O)C(NC(=O)OC(C)(C)C)C(C)C)C(=O)N1CCCC1C(=O)NCC(=O)NC(C(=O)NCC(=O)OCc1ccccc1)C(C)C` (stereo not given) (Boc-VAPGVG-OBn; configuration not given here), the growth inhibition in experiment [1] was -30.1%; in experiment [2], -33.4%; in experiment [3], -20.9%; in experiment [4], 6.85%; in experiment [5], -18.9%; in experiment [6], -48.4%.

As to `COc1ccc(/C(Cl)=C(\C=O)c2ccc(Cl)c(Cl)c2)cc1OC`, the growth inhibition in experiment [1] is 28.1%; in experiment [2] it was 11.2%; in experiment [3] it was 27.5%; in experiment [4] it was -34.6%; in experiment [5], 0.7%; in experiment [6] it was 43.1%.

In the case of `NC(CC(=O)O)C(=O)OCc1cccc(N=Nc2ccccc2)c1` (stereo not given), the growth inhibition in experiment [1] is 7.8%; in experiment [2] it was -8.35%; in experiment [3], -7.2%; in experiment [4] it was -3.2%; in experiment [5] it was -2.4%; in experiment [6] it was 4.3%.

Take `COC(=O)/C=C/c1ccc2c(c1)CCC2`: the growth inhibition in experiment [1] is -35.5%; in experiment [2], -30.9%; in experiment [3], -13.8%; in experiment [4], 14.6%; in experiment [5], 31.7%; in experiment [6], -1.35%.

For `Cc1cccc(C)c1NC(=O)C(=O)CC(=O)c1cccc([N+](=O)[O-])c1`, the growth inhibition in experiment [1] was 45.4%; in experiment [2], 11.9%; in experiment [3], 2.2%; in experiment [4] it was 24.4%; in experiment [5] it was 19.2%; in experiment [6], 40.9%.

Take `Cc1cccc(C(O)c2ccccn2)c1O` (stereo not given): the growth inhibition in experiment [1] is -3.85%; in experiment [2], -4.45%; in experiment [3] it was -6.8%; in experiment [4], -4.45%; in experiment [5], -3.8%; in experiment [6], 3.1%.

For `O=C(Nc1ccccc1Br)c1ccc(F)cc1`, the growth inhibition is -0.9% in experiment [1]; 3.1% in experiment [2]; -11.3% in experiment [3]; -18.4% in experiment [4]; 14.8% in experiment [5]; 14.6% in experiment [6].

With `CCC(=O)O[C@@H]1C2C(OC(C)=O)C34COC(C)([C@@H]3C3C(C[C@]3(C)OC(C)=O)[C@@H](OC(=O)c3ccccc3)C4=O)[C@H](OC(C)=O)[C@@]2(OC(C)=O)C[C@@H]1C` (stereo not given in full), the growth inhibition in experiment [1] was 4.2%; in experiment [2], -6.65%; in experiment [3], 4.85%; in experiment [4], 0.45%; in experiment [5], 9.95%; in experiment [6], 4.35%.

On to `CS(=O)(=O)CCCCCCCCCCS(C)(=O)=O`, for which the growth inhibition in experiment [1] is 9.45%; in experiment [2], 2.45%; in experiment [3], -4.35%; in experiment [4], -23.7%; in experiment [5] it was 5%; in experiment [6] it was 4.5%.

For the compound `O=S(=O)(O)c1ccc2c(N=Nc3cccc4ccccc34)c(O)c(S(=O)(=O)O)cc2c1`, the growth inhibition was -2.35% in experiment [1]; 4.9% in experiment [2]; -21.3% in experiment [3]; 41.2% in experiment [4]; -17.8% in experiment [5]; 23.1% in experiment [6].

With `CCCCCCCC(=O)OCC(=O)c1ccc(-c2ccccc2)cc1`, the growth inhibition in experiment [1] is -24.8%; in experiment [2], -1.6%; in experiment [3], 2.85%; in experiment [4], -28.6%; in experiment [5], 11.5%; in experiment [6], 3.1%.

For the compound `CCCCCCCCCCCCCCC[N+](C)(C)C`, the growth inhibition in experiment [1] is 99.5% (active); in experiment [2] it was 99.3% (active); in experiment [3] it was 36.1%; in experiment [4], 99.2% (active); in experiment [5], 97.5% (active); in experiment [6], 99.5% (active).

(Values after PubChem BioAssay (NCI).)
